D2 PAM-1: positive allosteric modulators of human D2 dopamine receptor. P14416. HEK293 T-REx D2, calcium flux, EC20 dopamine potentiation. potentiation, % at 10 µM. 0.34% of 340,000 active;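 active = potentiation over 3 SD above the plate norm, cut at about 30% in these data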; also: 0% is about no effect
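Primary screen. Calcium kinetics in induced HEK293 T-REx D2 cells: compound pre-addition 180 s, EC20 dopamine, 180 s more.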
D2 ag-1: agonists of human D2 dopamine receptor; P14416; HEK293 T-REx D2 cells, calcium flux agonist mode; activation, % at 2 µM; 0.53% of 340,000 active; AID 485358;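 active = activation over 3 SD above normal in the single-dose calcium agonist read, cut at about 30% in these data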; also: 0% is about no effect
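HEK293 Trex D2 cells, tetracycline-induced, o/n 30 C 5% CO2; no-wash Ca dye, RT 30–90 min; 10-cycle baseline, 23 nl cpd added, kinetic Ca read 180 s; agonist hits = positive Ca response.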
D2 ag-2: human D2 receptor agonism in beta-arrestin assay. activation, % (no concentration beside the values). P14416. 0.084% of 360,000 active. DiscoveRx PathHunter D2 beta-arrestin, luminescence, 90 min; 100% = 57 uM dopamine signal; in the data active = activation above about 40%; inconclusive = between about 15% and that limit
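DiscoveRx PathHunter D2 beta-arrestin cells (2,100/well) attached overnight, then compound-stimulated 90 min at 37 C in HBSS/10 mM HEPES/0.1% Tween-20 buffer; beta-galactosidase complementation read by luminescence after 1 h at ambient temperature. Dopamine 57 uM final (EC100) as control.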
D2 antag: antagonizes the human D2 dopamine receptor. AID 485344. HEK293 TREx D2 cells, calcium flux, dopamine EC80. P14416. 2% of 340,000 active. inhibition, % at 10 µM; in the data active = inhibition above about 30%; inactive = below that, where a call was filed; also: 0% is about no effect
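Overnight-induced (tetracycline, 30 C) HEK293 T-REx cells carrying force-coupled D2 receive a no-wash calcium dye, then compound, then EC80 dopamine at 180 s; signals are read kinetically throughout.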
D2 PAM-2: potentiates the human D2 dopamine receptor allosterically; P14416; potentiation, % (test concentration not listed); DiscoveRx D2 beta-arrestin cells, luminescence, 90 min; 100% = 57 uM dopamine signal; AID 624464; 0.23% of 360,000 active; in the data active = potentiation above about 50%; inconclusive = mostly about 30% to 49%
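PathHunter beta-arrestin assay in DiscoveRx D2 cells. Compounds were added with an EC20 of dopamine (50 nM final) for 90 min at 37 deg C. Luminescence was read 1 h after detection reagent, with 57 uM dopamine as the EC100 control.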
D3 ag: confirmation of human D3 dopamine receptor agonists, beta-arrestin. shares compounds with D2 ag-1. Potency, µM (doses to about 76.9 µM), without a hit: at the top dose activation, most hits filed as activators. AID 720506. 4% of 2,300 active. DiscoveRx D3 beta-arrestin cells, luminescence, 90 min;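 also: potency is read from the fitted curve at half-maximal effect; 100% = dopamine control response; nearly all actives have a fitted effect of over 70% in size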
Target sequence (P35462 whole entry, looked up): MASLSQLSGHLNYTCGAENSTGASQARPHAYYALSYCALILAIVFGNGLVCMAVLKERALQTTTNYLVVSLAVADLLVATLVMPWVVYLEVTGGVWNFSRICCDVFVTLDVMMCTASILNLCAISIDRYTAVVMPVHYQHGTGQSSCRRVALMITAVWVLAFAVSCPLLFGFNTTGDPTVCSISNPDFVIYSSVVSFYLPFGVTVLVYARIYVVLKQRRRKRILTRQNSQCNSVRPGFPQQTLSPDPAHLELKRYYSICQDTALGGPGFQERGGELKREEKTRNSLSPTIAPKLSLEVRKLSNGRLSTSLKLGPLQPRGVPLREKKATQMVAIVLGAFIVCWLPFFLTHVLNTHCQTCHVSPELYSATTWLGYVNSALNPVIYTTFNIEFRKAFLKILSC
D2 ag-3: D2 receptor agonism, beta-arrestin counterscreen; shares compounds with D2 ag-1; DiscoveRx PathHunter D2 beta-arrestin, luminescence, 90 min; response scale: percent relative to full dopamine signal; Potency, µM (series often up to 76.9 µM), for inactives: at the highest dose activation, usual class: activators; 5.9% of 2,300 active; AID 720507; also: potency is read from the fitted curve at half-maximal effect; % of control where 0% means no effect; nearly all actives have a fitted effect of over 70% in size
The depositor's hits bear a star; ? = inconclusive; nt = no result given; ! = repeats disagree. An excerpt weighted towards active compounds, which were near 2.4% of everything screened. Unless noted, calls follow the shape of the dose curve; as a rule, active = well fitted activation curve with a large enough effect; inconclusive = small, poorly fitted or top-dose-only effect; inactive = flat fitted curve, though single readings scatter.

SMILES	D2 PAM-1	D2 ag-1	D2 ag-2	D2 antag	D2 PAM-2	D3 ag	D2 ag-3
CCOc1ccc(NC(=O)Cn2c(=O)n(CCC(=O)NCCc3ccccc3)c(=O)c3ccccc32)cc1	14	-2	nt	nt	nt	nt	nt
O=C(Cn1c(=O)n(Cc2ccco2)c(=O)c2sc3ccccc3c21)Nc1ccc(F)cc1F	nt	1	nt	nt	nt	nt	nt
CC(NC(=O)C(=O)N1CCOCC1)C(c1cccs1)N1CCN(c2ccccc2)CC1 (stereo unspecified)	-15	44*	0	-5	-7	-1%	6%
C/C(=N\NC(=O)c1nnn(-c2nonc2N)c1-c1ccc2c(c1)OCO2)c1cccs1	7	32*	-1	37*	-5	-2%	-3%
O=C(C[n+]1cc(-c2ccccc2)n2c1CCC2)Nc1nc(-c2ccc(F)cc2)cs1	-23	76*	5	76*	-20	24%	?
Cc1ccc(Cl)c(OCC(=O)Nc2ccc3c(c2)OCCO3)c1	-1	0	-1	5	-5	nt	nt
Cc1ccc(Nc2ncnc3c2nc2n3CCCC2)c(Br)c1	4	0	nt	nt	nt	nt	nt
Cc1cccc(NC(=O)NCCN2CCN(c3ccccc3)CC2)c1C	-26	57*	5	57*	-29	12%	4%
O=C(CN1CCc2ccccc2C1)Nc1cc(S(=O)(=O)N2CCOCC2)ccc1N1CCCC1	-41	76*	3	83*	-39	-4%	11%
COc1ccc(OC)c(S(=O)(=O)NCCc2sc(-c3cccnc3)nc2C)c1	4	-1	nt	nt	nt	nt	nt
CCC(C(=O)Nc1cc(-c2nc3cccnc3s2)ccc1C)c1ccccc1 (stereo unspecified)	-1	0	nt	nt	nt	nt	nt
O=C(c1ccco1)N1CCN(Cc2cccc3ccccc23)CC1	-23	58*	14	76*	14	?	?
CC1CCN(c2ccc(C(=O)NCc3ccco3)cc2[N+](=O)[O-])CC1	2	0	-1	6	-14	-10%	-11%
O=C(c1cccs1)N1CCN(Cc2cn[nH]c2-c2ccc(F)cc2F)CC1	-26	80*	?	53*	7	?	?
Brc1cc2c(cc1C1Nc3ccccc3C3C=CCC31)OCO2 (stereo unspecified)	-2	0	0	6	-4	nt	nt
Cc1ccc(-c2cc(C(=O)Oc3ccc(C#N)cc3)no2)cc1	-9	0	nt	nt	nt	nt	nt
c1ccc(C2CCC(N3CCN(c4ccccc4)CC3)CC2)cc1 (stereo unspecified)	-20	64*	-3	-4	-29	4%	9%
Nc1nc2ccccc2n1/N=C/c1ccc([N+](=O)[O-])s1	22	1	0	14	10	?	-2%
CCOC(=O)c1[nH]c2ccc(Br)cc2c1NC(=O)CCN1CCCC(C)(C)C1	-18	60*	-6	-4	-29	-13%	-3%
C=CCc1ccc(OCCOCCOc2ccc(C)cc2[N+](=O)[O-])c(OC)c1	13	0	-2	-21	-15	nt	nt
COC(=O)C1CCN(Cc2ccc(OCCCN3CCN(c4ccc([N+](=O)[O-])cc4)CC3)cc2)CC1	-24	54*	-3	75*	-16	3%	29%
OC(CSc1c(Cl)cccc1Cl)CN1CCN(c2ccccc2F)CC1 (stereo unspecified)	-25	68*	?	65*	-11	?	?
COc1ccc2c(C(=O)CN3CCSCC3)c[nH]c2c1	15	-1	-4	10	-3	nt	nt
CCC(=O)N1CCc2cc(S(=O)(=O)NCCC(=O)Nc3cc(C)ccc3OC)ccc21	-8	1	nt	nt	nt	nt	nt
O=C(Nc1ccc(Cc2ccncc2)cc1)C1CCC(N2C(=O)C3CCCCC3C2=O)CC1 (stereo unspecified)	-9	-1	-1	-5	0	nt	nt
SMILES	D2 PAM-1	D2 ag-1	D2 ag-2	D2 antag	D2 PAM-2	D3 ag	D2 ag-3
COc1cc(NC(=O)c2cnn3c(C(F)F)cc(C4CC4)nc23)c(OC)cc1Cl	-2	0	-2	3	-3	nt	nt
COc1ccccc1CNC(=O)CN1C(=O)COc2ccc(S(=O)(=O)N3CCC(C)CC3)cc21	-8	24	nt	nt	nt	nt	nt
CCOc1ccc(-n2c(SCc3nc(-c4ccc(C)cc4)no3)nnc2-c2ccncc2)cc1	-21	47*	-4	10	-8	-8%	-1%
CN(CC(=O)Nc1ccc(F)cc1)C(=O)COc1ncnc2ccccc12	-6	0	-2	3	2	nt	nt
CN(C)Cc1c(C(=O)Nc2ccccc2)[nH]c2ccccc12	-27	0	-1	45*	-28	-11%	-2%
Cc1cccc(C(=O)Nc2ccc(OCc3cc(=O)n4ccc(C)cc4n3)cc2)c1	-2	0	nt	nt	nt	nt	nt
CC(C)(C)c1ccc(C(=O)N2CCN(CCNC(=O)C(=O)NCc3ccc(Cl)cc3)CC2)cc1	4	0	-2	27	5	2%	15%
COc1ccc(OC)c(CCNC(=O)Cn2nc(C)n3c(cc4sccc43)c2=O)c1	-2	0	nt	nt	nt	nt	nt
COc1ccc(NS(=O)(=O)c2cc3[nH]c(=O)c(=O)[nH]c3cc2C)cc1Cl	5	1	nt	nt	nt	nt	nt
CC(C)[C@H](Nc1ccc(S(=O)(=O)N2CCOCC2)cc1[N+](=O)[O-])C(=O)OCC(=O)N(C(C)C)C(C)C	1	2	0	23	-10	-9%	7%
CC(=O)c1cc2cc(O)ccc2o1	-3	1	-2	-10	-9	nt	nt
CC(=O)N1CCN(S(=O)(=O)c2cccc(C(=O)Nc3ccc(C)cn3)c2)CC1	2	0	1	-2	3	nt	nt
CCN1CCN(CCCOc2ccccc2-c2ccccc2)CC1	5	-2	0	-7	-22	nt	nt
COC(=O)[C@@H](CC(C)C)NS(=O)(=O)N(Cc1ccccc1)[C@@H](CC(C)C)C(=O)OC	-3	-1	-3	2	-4	-15%	-3%
S=C(Nc1ccc(Oc2ccccc2)cc1)N1CCN(c2ccccn2)CC1	7	13	1	-31	0	18%	4%
CCn1cc(CN2CCC(C(=O)Nc3cccc(-c4cccc(F)c4)c3)CC2)cn1	-29	2	-3	-5	-36	nt	nt
O=C(Nc1ccc(S(=O)(=O)Nc2nccs2)cc1)c1cccc(N2C(=O)c3ccccc3C2=O)c1	4	0	-1	-12	-8	nt	nt
CNC(=O)C1CCC(Cn2c(=O)c3sccc3n(CC(=O)Nc3ccc(C)c(F)c3)c2=O)CC1 (stereo unspecified)	6	1	nt	nt	nt	nt	nt

From PubChem BioAssay
